# Results taken from the supplement of paper PMC10338343.
# ± gives the standard deviation.
# Assays:
# [1] = test system: MILI (PIWIL2) piRISC loaded with L1MC piRNA (26 nt); test: pre-steady-state target cleavage rate (min^-1); guide: L1MC piRNA 5'p-UAACUAAAUACUAUGCAAGCUGUAGG; higher = faster piRNA-guided slicing of the target;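 note: 1 nM active piRISC with 0.1 nM target library at 33 °C single turnover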
# Summary of the method: (§1)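 The pre-steady-state cleavage rate was derived from a burst-and-steady-state fit of Cleave-'n-Seq data. For these assays, 1 nM active affinity-purified piRISC loaded with a single synthetic guide was mixed with […] a transcribed, DNA-blocked target RNA library in HEPES–potassium acetate buffer at 33 °C, with or without 500 nM GTSF1 partner protein, for 0–8 or 0–960 min. Sequencing counts of uncleaved targets were normalised to depth and to weakly complementary targets, and k3 was capped at 0.0001 min^-1 after three trials were pooled.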
# [2] = test system: EfPiwi piRISC loaded with L1MC piRNA (26 nt); test: pre-steady-state target cleavage rate (min^-1); auxiliary factor: 500 nM Ephydatia muelleri Gtsf1; guide: L1MC piRNA 5'p-UAACUAAAUACUAUGCAAGCUGUAGG; MIWI and MILI are mouse PIWI proteins and EfPiwi is from a freshwater sponge; tags in brackets are library labels; higher = faster piRNA-guided slicing of the target
# Summary of the method: as §1
# [3] = auxiliary factor: 500 nM mouse GTSF1
# [4] = auxiliary factor: none (no GTSF1)
Sequence,"pre-steady-state target cleavage rate [1, 3]","pre-steady-state target cleavage rate [1, 4]",pre-steady-state target cleavage rate [2]
UCCUGGAAGAGCUUGCAUAGUAUUUAGUAA,0.201 ± 0.014,0.00564 ± 0.0021,0.00426 ± 0.0021
UCCUGCUUCAGGUUGCAUAGUAUUUAGUUA,0.235 ± 0.015,0.0111 ± 0.003,0.0664 ± 0.015
UCCUGGUACAGCAUGCAUAGUAUUUAGAUA,0.137 ± 0.025,0.00437 ± 0.0029,0.00412 ± 0.0025
UCCUGCUACAGCUUGCAUAUUAUUUAGUUA,0.11 ± 0.016,0.00413 ± 0.0024,0.0119 ± 0.0034
UCCUGCUAGUGCUUGCAUAGUAUUUAGUUA,0.0937 ± 0.017,0.00303 ± 0.0022,0.00363 ± 0.0014
UCCUCCUACAGCUUGCAUAGUACUUUAGUUA,0.216 ± 0.017,0.00628 ± 0.0027,0.0115 ± 0.0051
UCCUCCUACUCGUUGCAUAGUAUUUAGUUA,0.211 ± 0.018,0.00864 ± 0.002,0.101 ± 0.025
UCCUGGAUCAGCUUGCAUAGUAUUUGAGUUA,0.222 ± 0.036,0.00502 ± 0.0022,0.00696 ± 0.0028
UCCUGCUACAGCUUGCAUAGUAUUUAUGUUA,0.182 ± 0.023,0.00699 ± 0.0022,0.00419 ± 0.0019
UCCUGCUACAGCUUGCAUAGUAUUUAGUUC [g2:g25:cont:t1C],0.317 ± 0.021,0.0145 ± 0.0033,0.0645 ± 0.016
UCCUGGUACAGCUUGCUUAGUAUUUAGUUA,0.219 ± 0.024,0.00964 ± 0.0022,0.0165 ± 0.0049
UCCUGGAUCCGCUUGCAUAGUAUUUAGUUA,0.297 ± 0.019,0.00868 ± 0.0026,0.146 ± 0.029
UCCUGGAUCUGCUUGCAUAGUAUUUAGUAA,0.22 ± 0.014,0.00457 ± 0.0021,0.1 ± 0.038
UCCUGGAUGUGCAUGCAUAGUAUUUAGUUA,0.116 ± 0.011,0.0095 ± 0.0025,0.00855 ± 0.0029
UCCUGGAUGUCGUAUGCAUAGUAUUUAGUUA,0.0833 ± 0.012,0.00487 ± 0.0028,0.00476 ± 0.0027
UCCUCCUUCAGCUUGCAUUGUAUUUAGUUA,0.226 ± 0.019,0.00662 ± 0.002,0.0307 ± 0.0077
UCCUGGAACAGCAUGGAUAGUAUUUAGUUA,0.243 ± 0.016,0.00742 ± 0.0028,0.00527 ± 0.0017
UCCUGGAACAGGAUGCAUAGUAUUUAGUAA,0.221 ± 0.021,0.00369 ± 0.0022,0.0055 ± 0.0028
UCCUCCUACAGCCUUGCAUAGUAUUUAGUUA,0.262 ± 0.019,0.0101 ± 0.0026,0.0222 ± 0.0079
UCCUCCUAAAGCUUGCAUAGUAUUUAGUUA,0.157 ± 0.019,0.00372 ± 0.0021,0.00604 ± 0.0023
UCCUGGAUGAGCUUGCAUAGUAUUUAGUGUA,0.261 ± 0.041,0.00591 ± 0.0031,0.00866 ± 0.0031
UCCUCCUACAGCGUUGCAUAGUAUUUAGUUA,0.296 ± 0.021,0.0063 ± 0.0021,0.0299 ± 0.009
UCCUCCUACACGAUGCAUAGUAUUUAGUUA,0.267 ± 0.011,0.00666 ± 0.0022,0.0593 ± 0.017
UCCUGGAACAGGCUUGCAUAGUAUUUAGUUA,0.219 ± 0.019,0.0094 ± 0.0029,0.0145 ± 0.0037
UCCUGGAACAGCUUGGUUAGUAUUUAGUUA,0.213 ± 0.02,0.0126 ± 0.0037,0.0135 ± 0.005

Sequence,"pre-steady-state target cleavage rate [1, 3]","pre-steady-state target cleavage rate [1, 4]",pre-steady-state target cleavage rate [2]
UCCUGGAUGACUUGCAUAGUAUUUAGUUA,0.171 ± 0.014,0.004 ± 0.0027,0.0058 ± 0.0023
UCCUGGAUCGGCUUGCAUAGUAUUUAGUUA,0.261 ± 0.016,0.0131 ± 0.0022,0.0523 ± 0.0092
UCCUGGAUGUCCUUGCAUAGUAGUUAGUUA,0.13 ± 0.036,0.00421 ± 0.002,0.00555 ± 0.0031
UCCUCCUACAUCUUGCAUAGUAUUUAGUUA,0.277 ± 0.02,0.00791 ± 0.0022,0.0662 ± 0.02
UCCUGGUAGAGCUUGCUUAGUAUUUAGUUA,0.226 ± 0.012,0.00793 ± 0.0029,0.00885 ± 0.0045
UCCUGCUACAGCUUGCAUAGUAUUAUAGUUA,0.189 ± 0.021,0.00585 ± 0.0024,0.0103 ± 0.0037
UCCUGGAUGUGCUUGCAUAGUAUUUAGUUA [g2:g20:cont:t1A],0.142 ± 0.013,0.00984 ± 0.0023,0.015 ± 0.0046
UCCUGGAUCAGCUAGCAAAGUAUUUAGUUA,0.0976 ± 0.012,0.00566 ± 0.0019,0.00308 ± 0.0029
UCCUCCUGCAGCUUGCAUAGUAUUUAGUUA,0.301 ± 0.018,0.0088 ± 0.0027,0.103 ± 0.024
UCCUCCUACAGCAUUGCAUAGUAUUUAGUUA,0.228 ± 0.014,0.00746 ± 0.0025,0.0213 ± 0.0068
UCCUGCUUCAGCUUGCAUUGUAUUUAGUUA,0.218 ± 0.013,0.0103 ± 0.0023,0.0233 ± 0.0065
UCCUCCUACAGCUUGAAUAGUAUUUAGUUA,0.283 ± 0.015,0.00723 ± 0.002,0.0651 ± 0.017
UCCUGGAUCAGCUUGCGUAGUAUUUAGUUA,0.192 ± 0.017,0.0107 ± 0.0029,0.0111 ± 0.0032
UCCUGGAACAGCUUGCAUAGUAUUUUAGUUA,0.241 ± 0.02,0.0048 ± 0.0033,0.0192 ± 0.0054
UCCUGGAUGUCCUUGCAUAGUCUUUAGUUA,0.0269 ± 0.0075,0.00468 ± 0.0022,0.00326 ± 0.0014
UCCUGGAUGAGCUGCAUAGUAUUUAGUUA,0.101 ± 0.013,0.00501 ± 0.0028,0.00786 ± 0.0028
UCCUGGUACCAGCUUGCAUAGUAUUUAGUUA,0.276 ± 0.043,0.00866 ± 0.0047,0.0109 ± 0.0044
UCCUGCUACAGCUAGCAUAGUUUUUAGUUA,0.0836 ± 0.014,0.00345 ± 0.0024,0.00472 ± 0.0016
UCCUGGAUGAGCUUGCAUACUAUUUAGUUA,0.0499 ± 0.0093,0.00321 ± 0.0018,0.00682 ± 0.0019
UCCUCCUACAGACUUGCAUAGUAUUUAGUUA,0.253 ± 0.02,0.00669 ± 0.0021,0.017 ± 0.006
UCCUCCUAACAGCUUGCAUAGUAUUUAGUUA,0.213 ± 0.018,0.0084 ± 0.0021,0.0133 ± 0.0051
UCCUGGAUGUGUCUUGCAUAGUAUUUAGUUA,0.072 ± 0.013,0.014 ± 0.004,0.113 ± 0.038
UCCUGGAUGUCCUUGCAUAGUUUUUAGUUA,0.0125 ± 0.0057,0.00594 ± 0.0021,0.00455 ± 0.003
UCCUGGAUGUCGUUCGCAUAGUAUUUAGUUA,0.101 ± 0.013,0.00567 ± 0.0028,0.00486 ± 0.0031
UCCUCCUACUGCUUGCAUAGUAUUUUGUUA,0.0977 ± 0.016,0.00448 ± 0.0018,0.0111 ± 0.0044
